From PubChem BioAssay AID651561 (Sanford-Burnham Center for Chemical Genomics, 2012)
Some of the results follow. Unmarked numbers belong to inactive results. The source made the active and inactive calls. Rule as the data show it: active = IC50 below about 20 µM; inactive = the rest.

assay: blockers of mitochondrial swelling via MPTP – biochemical, absorbance, uHTS hits, dose response (AID 651561); conditions: isolated mitochondria swelling

| Compound | IC50 |
| --- | --- |
| Clc1ccc(-c2cc(C3CCNCC3)[nH]n2)c(Cl)c1 | 11.7 µM (active) |
| Cc1nn(Cc2ccccc2)c2c1C(c1ccccc1)C(C#N)=C(N)O2 (stereo not drawn) | 25.9 µM |
| CN(C)Cc1ccc(F)cc1Sc1cc(Cl)ccc1Cl | 45 µM |
| CCNCCC(=O)N1c2ccccc2Sc2ccc(NC(=O)OCC)cc21 | 32.7 µM |
| CCCc1[nH]nc2c1C(c1c(C)nn(-c3ccccc3)c1Cl)C(C#N)=C(N)O2 (stereo not drawn) | > 100 µM |
| O=C(c1ccc(Cl)cc1)c1ccc(OCC(O)CN2CCCCC2)cc1 (stereo not drawn) | 17.4 µM (active) |
| CCCC(C(=O)OCCN(CC)CC)(c1ccccc1)c1ccccc1 | 12.5 µM (active) |
| Cc1ccc2c(c1)C1CN(C)CCC1N2S(=O)(=O)c1ccc(Oc2ccc([N+](=O)[O-])cc2)cc1 (stereo not drawn) | 17.5 µM (active) |
| CCCCOC(=O)CNc1nnc(SCC(=O)OCC)[nH]c1=O | > 100 µM |
| O=C(COC(=O)c1ccccc1NC(=O)c1ccco1)Nc1ccc2c(c1)OC(F)(F)O2 | 23.5 µM |
| NC[C@H](Cc1ccccc1)NCCc1cc(C(F)(F)F)cc(C(F)(F)F)c1 | 12 µM (active) |
| O=C(Nc1cccc(-c2cccc(Cl)c2)c1)C1CCN(C2CCC2)CC1 | 5.2 µM (active) |
| COCCn1c(CN2CCC(Cc3ccccc3)CC2)nc2c1c(=O)n(C)c(=O)n2C | 3.99 µM (active) |
| COc1ccc2sc(N(CCCN(C)C)C(=O)c3ccc(S(=O)(=O)N(C)C4CCCCC4)cc3)nc2c1 | 7.47 µM (active) |
| FC(F)(F)COc1nc(N2CCCCC2)nc(N2CCNCC2)n1 | 18.9 µM (active) |
| CCCCCCCCCCCCN1C(=O)CSC1c1cccnc1 (stereo not drawn) | 9.05 µM (active) |
| Cc1cc(C)c(NC(=O)C[N+](C)(C)CC(O)COc2cccc3ccccc23)c(C)c1 (stereo not drawn) | 3.67 µM (active) |

| Compound | IC50 |
| --- | --- |
| CCCCc1nc(NCCN)c(C#N)c2c1CSC(C)(C)C2 | 13.3 µM (active) |
| CCCCOc1ccc(CSC(=N)N)cc1[N+](=O)[O-] | 6.05 µM (active) |
| Fc1ccc(N2N=C(c3cccs3)CC2c2ccco2)c(F)c1 (stereo not drawn) | 51.9 µM |
| O=C(Nc1cccc(C(F)(F)F)c1)c1ccc(N2CCNCC2)c([N+](=O)[O-])c1 | 8.28 µM (active) |
| CCOC(=O)c1c(NC(=O)CSc2cn(CC)c3ccccc23)sc2c1CCC2 | > 100 µM |
| C[C@@H](CN1CCC[C@H]1CN1C(N)=NC[C@@H]1Cc1ccccc1)N1C[C@@H](Cc2ccccc2)N(CCCC2CCCC2)C1=N | 3.54 µM (active) |
| N=c1n(Cc2ccc(Cl)cc2)c2ccccc2n1CC(O)c1ccco1 (stereo not drawn) | 5.87 µM (active) |
| O=C(NC1CCN(Cc2ccccc2)CC1)c1cc(Br)c(Br)[nH]1 | > 100 µM |
| CN(C)Cc1ccccc1C1(O)c2ccccc2CSc2ccccc21 (stereo not drawn) | 13.4 µM (active) |
| COc1ccc(/C=C(/CC(=O)Nc2ccc(C)cc2)c2nc3ccccc3s2)cc1 | 45.4 µM |
| NC(N)=N/N=C/c1ccc(Cl)c([N+](=O)[O-])c1 | 7.68 µM (active) |
| Cc1ccc(-c2noc(CCC(=O)Nc3ccccc3N3CCN(C)CC3)n2)cc1 | 18.8 µM (active) |
| CC1(C)CC(=O)c2sc(N)nc2C1 | > 100 µM |
| CN1CCC[C@@H]1CCO[C@](C)(c1ccccc1)c1ccc(Cl)cc1 | 8.66 µM (active) |
| Brc1ccc(CSc2ccc(-c3ccco3)nn2)cc1 | > 100 µM |
| CCCC[C@@H]1CN=C(N)N1CCc1cc(C(F)(F)F)cc(C(F)(F)F)c1 | 6.67 µM (active) |
